Results filed as inconclusive are left out. The source made the active and inactive calls. Calls follow the shape of the dose curve; as a rule, active = well fitted cell-killing curve with a large enough effect; inconclusive = small, poorly fitted or top-dose-only effect; inactive = flat fitted curve, though single readings scatter.
Assay: Cell Viability - LYMP2-009 (AID 968);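 also: cells exposed to compound for 24 h at 37 °C; 0% = DMSO alone and the full-kill end = tetraoctylammonium bromide at 92 µM; nearly all actives have a fitted effect of over 55% in size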
Settings: LYMP2-009 lymphoblastoid cell viability; series mostly up to 92.2 µM; activity change, negative = viability loss: at the top concentration
Text: NIH Chemical Genomics Center [NCGC]
NIH Molecular Libraries Screening Centers Network [MLSCN]
National Institutes of Environmental Health Sciences [NIEHS]
National Toxicology Program [NTP]
We have developed a 1536-well cell-based assay for quantitative high throughput screening (qHTS) against a number of cell lines to determine in vitro cytotoxicity of small molecules. This particular assay uses a human lymphoblastoid cell line (LYMP2-009) purchased from Coriell Institute for Medical Research.
NCGC Assay Protocol Summary:
The CellTiter-Glo luminescent cell viability assay (Promega) is a homogeneous method to measure the number of viable cells in culture. The end point readout of this assay is based on quantitation of intracellular ATP, an indicator of metabolic activity, using the luciferase reaction. Luciferase catalyzes the oxidation of beetle Luciferin to oxyluciferin and light in the presence of ATP. The luminescent signal is proportional to amount of ATP present.
Using the CellTiter-Glo luminescent cell viability assay, the amount of cellular ATP was measured in the lymphoblastoid cell line with complete culture medium following compound treatment for 24 hours. The assay was performed in opaque white Kalypsys 1536-well plates. In the screen, tetraoctylammonium bromide was used as positive control. Library compounds were measured for their ability to cause acute toxicity in the cell line, as reflected by a decrease in intracellular ATP levels, in a concentration-dependent manner. […] AC50 values were determined from concentration-response data modeled with the standard Hill equation.
qHTS protocol for CellTiter Glo lymphoblastoid cellular assay
[Step] [Parameter] [Value] [Description]
1. Reagent; 5 uL; 2500 lymphoblastoid cells/well
2. Time; 5 hr; 37 C incubation
4. Controls; 23 nL; Tetraoctylammonium bromide 6.4pM to 92 uM
5. Time; 24 hr; 37 C incubation
6. Reagent; 5 uL; CellTiter Glo reagent
7. Time; 30 min; Room Temperature
8. Detection; Luminescence; Viewlux plate reader
Keywords: cell viability, cytotoxicity, lymphoblastoid cell line, luminescence, NTPHTS, NTPHTS_NCGC, NIEHS, DSSTox, MLSMR, MLSCN, NIH Roadmap, qHTS, NCGC

Compound | activity change, negative = viability loss
O=S(=O)(Cl)c1ccccc1 | -0.121% (inactive)
C=C(Cl)CCl | -13.2% (inactive)
Cc1ccc2c(C)cccc2c1 | -2.04% (inactive)
CC(C)CC(C)N (stereo not given) | 0.277% (inactive)
CCCN(CCC)c1c([N+](=O)[O-])cc(C(F)(F)F)cc1[N+](=O)[O-] | -1.67% (inactive)
CSSC | -2.52% (inactive)
O=S(=O)(O)F | -2.03% (inactive)
C=CC(=O)OCC(CC)CCCC (stereo not given) | -10.2% (inactive)
Nc1ncc([N+](=O)[O-])s1 | 0.0817% (inactive)
Oc1cccc(Cl)c1 | -13.3% (inactive)
Cl/C=C/CCl | -7.62% (inactive)
BrC(Br)Br | -5.8% (inactive)
CN=C=O | -8.51% (inactive)
CCC#N | -1.25% (inactive)
CC(C)(C)OOC(=O)c1ccccc1 | -3.42% (inactive)
CCNCC | -7.38% (inactive)
CCC/C=N/O | 2.69% (inactive)
O=[N+]([O-])c1ccc(O)c([N+](=O)[O-])c1 | -6.44% (inactive)
CCOS(C)(=O)=O | -4.49% (inactive)
Cc1ccc(N)cc1N | -5.63% (inactive)

Compound | activity change, negative = viability loss
O=[N+]([O-])c1ccc2c3c(cccc13)CC2 | 4.73% (inactive)
Clc1ccc(Cl)c(Cl)c1 | -0.625% (inactive)
CCSC(=O)N1CCCCCC1 | -15.5% (inactive)
Nc1ccc([N+](=O)[O-])cc1[N+](=O)[O-] | -8.21% (inactive)
C=C(C)CCl | 2.94% (inactive)
CCCCCOC(=O)c1ccccc1C(=O)OCCCCC | -13.9% (inactive)
CC(=O)NNc1ccccc1 | 0.0754% (inactive)
N#CCc1ccccc1 | -2.98% (inactive)
Cc1cc(-c2ccc(N)c(C)c2)ccc1N | -8.23% (inactive)
Cc1ccc2c(c1N)C(=O)c1ccccc1C2=O | -24.1% (inactive)
COc1ccc(C=O)cc1 | -10.6% (inactive)
O=C(Cl)c1ccccc1F | -10.3% (inactive)
Cc1cc(N=Nc2ccccc2C)ccc1N | -19.3% (inactive)
O=[N+]([O-])c1ccccc1O | -3.51% (inactive)
[O-][Cl+2]([O-])O | 6.17% (inactive)
ClC(Cl)Br | -1.61% (inactive)
C=CC#N | -4.76% (inactive)
N#CC(O)c1ccccc1 (stereo not given) | -3.34% (inactive)
ClCc1ccccn1 | -9.59% (inactive)
C(CCOCC1CO1)COCC1CO1 (stereo not given) | -26.7% (inactive)

From PubChem BioAssay (NCATS)
